According to PubChem BioAssay AID777 (Sanford-Burnham Center for Chemical Genomics, 2007):
The campaign covered roughly 96,000 compounds. About 19,000 (20%) were called active.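 Rule for the calls: active = blocking of liver enzyme CYP2C9 beyond about 50% at 5 µM (limit read from the data); inactive = the rest.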 These entries were drawn from the full list.

The compounds below were run against Cytochrome P450 2C9 (Homo sapiens) (UniProt P11712) (assay: blockers of cytochrome P450 2C9 activity – biochemical, luminescence, ADME assay, primary screen (AID 777)). Settings: CYP2C9 Supersomes, luciferin-H conversion, at 5 µM, stronger effect = higher value.
Sequence of Cytochrome P450 2C9 (Homo sapiens) (P11712 whole entry, looked up): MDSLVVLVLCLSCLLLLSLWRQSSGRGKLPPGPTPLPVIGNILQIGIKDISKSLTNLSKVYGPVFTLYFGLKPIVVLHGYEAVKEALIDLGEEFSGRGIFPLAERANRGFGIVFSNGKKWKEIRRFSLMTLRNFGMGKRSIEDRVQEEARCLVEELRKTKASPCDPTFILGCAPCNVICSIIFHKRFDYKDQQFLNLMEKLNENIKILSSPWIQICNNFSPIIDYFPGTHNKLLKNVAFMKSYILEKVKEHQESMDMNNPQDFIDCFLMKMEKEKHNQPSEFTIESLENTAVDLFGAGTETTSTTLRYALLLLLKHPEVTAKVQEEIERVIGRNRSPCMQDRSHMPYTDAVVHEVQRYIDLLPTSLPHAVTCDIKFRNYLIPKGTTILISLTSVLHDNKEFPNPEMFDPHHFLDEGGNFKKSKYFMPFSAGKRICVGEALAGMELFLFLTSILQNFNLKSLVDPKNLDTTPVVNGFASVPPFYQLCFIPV

inhibition, inactive:
Cc1ccc(C(=O)N2CCCC2)c(F)c1F 6.3%, COc1ccccc1-c1c(C)nn2c(C)c(C(C)=O)cnc12 3.7%, CCCCNC(=O)CCn1c(=S)[nH]c2cc3c(cc2c1=O)OCO3 36.3%, C/C(=N\NC(=O)Cc1ccc(Cl)cc1)c1ccccn1 32.4%, CNC(=O)c1ccc2nc(NC(C)=O)sc2c1 21.5%, CC1(C)Cc2c(sc3nc(SCC(=O)NCc4ccccc4)n(-c4ccccc4)c(=O)c23)CS1 -0.2%, CCOC(=O)CNC(=O)c1nn(-c2cccc(OC)c2)c(=O)c2ccccc12 29.6%, CCCCN(CC)CCCNC(=O)CS(=O)(=O)Cc1nc(-c2cccc(OC)c2)oc1C -5.6%, C=CCOc1nc2c(c(=O)n(C)c(=O)n2C)n1Cc1ccc(Cl)cc1Cl 8.1%, CCOc1cc(/C=N/n2cnnc2)c(Br)cc1O 43.2%, COc1ccc(CCNC(=O)c2cc3sccc3n2C)cc1OC 26.8%, Cc1nnc(SCC(=O)N/N=C/c2cn(-c3ccccc3)nc2-c2ccc(F)cc2)n1-c1ccccc1 29.6%, CCC(=O)c1c[nH]c(C(=O)NCC2CCCO2)c1 (stereo not drawn) -7%, Nc1ccc(Nc2ccccc2)cc1 12.1%, CCc1nnc(NC(=O)c2nc3nccc(C)n3n2)s1 1.9%, COc1ccc(C(=O)Nc2c(N)nc(SCC(=O)N3CCC(C)CC3)[nH]c2=O)cc1OC -5.6%, Nc1c(-c2ccc(F)cc2)cnc2ncnn12 -25.1%, O=C(c1ccc(Cl)cc1)c1cnc(Nc2ccccc2)s1 21.7%, Cc1cc(=O)[nH]c(SCC(N)=O)c1C#N 1.6%, CCC(=O)Nc1ccc(C(=O)Nc2cc(C)on2)cc1 8.5%, CCSc1ncnc2c(C#N)c3n(c12)CCCCC3 17.9%, Cc1ccnc(SCCn2c(Br)nc3c2c(=O)[nH]c(=O)n3C)n1 -6.9%, CCCOc1ccc(CN(CCO)CCO)cc1C(=O)OC 10.6%, CCN(CC)c1ccc2cc(C(=O)O)c(=O)oc2c1 -7.5%, C=C(C)Cn1c(SCC(=O)NCc2ccco2)nc2sc3c(c2c1=O)CCC3 34.6%, CN(C)/C=C/C(=O)c1ccccc1F 14.6%, COc1ccc(NC(=O)Nc2ccc3nsnc3c2)cc1 23.7%, O=C1c2ccccc2C(=O)N1c1ccccc1S(=O)C(F)(F)F (stereo not drawn) -4%, CCNC(=O)CCc1nc(-c2ccc(C(C)(C)C)cc2)no1 -11.4%, CCC(=O)NC(=Nc1nc2ccccc2s1)NC(=O)CC -88.9%, CC(Oc1ccc(Cl)cc1)C(=O)OCC(=O)Nc1ncc(Cl)cc1Cl (stereo not drawn) -20.7%, CCCc1nnc(NC(=O)c2cccs2)s1 14.9%, O=C(COc1ccccc1)NCc1ccc2c(c1)OCO2 32.4%, CC(C(=O)N1CCOCC1)N1c2cccc3cccc(c23)S1(=O)=O (stereo not drawn) -30.6%, CC(C)OC(=O)C(C#N)c1nc2ccccc2nc1N1CCN(Cc2ccc3c(c2)OCO3)CC1 (stereo not drawn) 16.9%, COc1ccc(Nc2nc(-c3ccccc3)cs2)cc1 31.7%, C=CCNC(=S)NNc1ncnc2sc3c(c12)CC(C)(C)OC3 19.6%, Cc1ccc(O)c(NC(=O)COc2cc(C)ccc2C)c1 -59.4%, N#Cc1ccc(C(c2nnnn2CCc2ccccc2)N2CCCCCC2)cc1 (stereo not drawn) 8.8%, Cc1cccc(Nc2ccccc2C(=O)NCc2ccco2)c1C 27.2%, Cc1c2cn[nH]c(=O)c2c(C)n1Cc1ccc(F)cc1 6.2%, COc1ccc(OC)c(C2N(c3ccccn3)C(=O)C3CCCN32)c1 (stereo not drawn) 10.9%, c1ccc(-c2nccc(-c3ccc(-n4cnc5ccccc54)cc3)n2)nc1 22.6%, Cc1ccc(S/C(=N\S(=O)(=O)c2ccc(Cl)cc2)c2ccccc2)cc1 48.7%, CNC(=O)C1CC(=O)N(Cc2ccc3c(c2)OCO3)C(=Nc2ccc(F)cc2)S1 (stereo not drawn) 24.5%, CCCOc1ccccc1C(=O)NCCCC(=O)O -8.2%, O=C1CCC(C(=O)Nc2ccc(OC(F)F)cc2)N1 (stereo not drawn) 1.2%, Cc1oc(-c2ccccc2Cl)[n+]([O-])c1C 7.1%, NC(=O)C1CCN(C2OC(=O)c3ccccc32)CC1 (stereo not drawn) -3.4%, O=S(=O)(c1ccc(Br)cc1)c1nc(-c2ccccc2)oc1NCc1cccnc1 17.3%, COCCCNC(=O)CN1CCN(Cc2ccccc2Cl)C1=O -16.9%, CCCNC(=O)N1CCN(C(=O)NCCC)CC1 2.7%, COc1ccccc1OCCOc1ccc(/C=N/n2cnnc2)cc1 44.5%, CCOc1ccc(OCC)c(NC(=O)C2CCN(S(=O)(=O)c3c(C)noc3C)CC2)c1 48.4%, S=C(NCc1ccc(Cl)cc1)NC12CC3CC(CC(C3)C1)C2 49.3%, Cc1ccc(-c2cc(C(=O)Nc3nn[nH]n3)c3ccccc3n2)c(C)c1 23.9%, CN1CCC2(CC1)NC(=O)NC2=O -9.5%, O=C(NCc1ccco1)C1CCCN(S(=O)(=O)c2ccccc2)C1 (stereo not drawn) 30.4%, CSc1nnc2c(n1)OC(c1ccsc1)N(C(C)=O)c1ccccc1-2 (stereo not drawn) 10%, c1cnc(Nc2nc(-c3ccc4ccccc4c3)cs2)nc1 -3.5%, CCOC(=O)N1CCC(N(CCOC)C(=O)Nc2ccc(C)c(C)c2)CC1 -10.6%, COc1ccc(-c2[nH]nc(-c3ccccc3)c2-c2nc3ccccc3[nH]2)cc1 10%, O=C(NCc1ccco1)C1CCCN(S(=O)(=O)c2cccc3nonc23)C1 (stereo not drawn) 2.8%, CCOC(=O)N1CCN(C(=O)CN(C2CCCCC2)S(C)(=O)=O)CC1 0.7%, CC1CCN(CC(=O)c2c[nH]c3ccccc23)CC1 4.9%, CCOc1cc2[nH]c(=S)n(Cc3ccc(C(=O)NCCOC)cc3)c(=O)c2cc1OCC -7.8%, O=C(NCc1ccco1)c1ccc(CS(=O)(=O)Cc2ccc(F)cc2)o1 40.7%, COc1ccc(NC(=O)c2sccc2SCC#N)cc1 10.4%, COc1ccc(CNC(=O)c2cc3c(=O)n4ccccc4nc3n(CC3CCCO3)c2=N)cc1 (stereo not drawn) 9.5%, CCOc1ccc(N=Cc2c(O)n(-c3cccc(C)n3)c(=O)c3ccccc23)cc1 18%, Cc1ccnc(N2CCC(C(=O)NC3CCCCCC3)CC2)n1 -45.1%, Cc1ccc(-c2c3c(=O)n(C)c(=O)n(C)c3cn2-c2ccccc2O)cc1 43.7%, C=CCOC(=O)C1=C(C)OC(N)=C(C#N)C1c1ccc(F)cc1 (stereo not drawn) 44.5%, Cc1ccc(C(=O)NNC(=O)c2cc3cc4ccccc4nc3s2)cc1 6.6%, Cc1ccc(C)c(NC(=O)CSc2nnc(Cc3cccn3C)n2-c2ccc(F)cc2)c1 19.9%, O=S(=O)(c1cnccc1N1CCN(/N=C/c2ccc(Br)cc2)CC1)N1CCCCC1 -9.2%, CCOC(=O)CN(C(=O)CN1CCOCC1)c1ccc(Br)cc1 5.6%

inhibition, active:
C(=C\c1ccccc1)/CSc1nnc(-c2cccnc2)n1Cc1ccco1 57.6%, CCC(c1nnnn1Cc1ccco1)N(Cc1cc2cc(OC)ccc2[nH]c1=O)C1CCCCC1 (stereo not drawn) 58.2%, CC(CNc1ccc([N+](=O)[O-])cc1)NC(=O)c1ccccc1Br (stereo not drawn) 70.7%, Cc1cc(C)cc(N(CC(=O)NCC2CCCO2)S(=O)(=O)c2c(C)noc2C)c1 (stereo not drawn) 64.1%, O=C(COC(=O)c1ccccc1NC(=O)c1ccco1)Nc1ccc2c(c1)OC(F)(F)O2 76.1%, CN1CCN(S(=O)(=O)c2ccc(NC(=O)C3CCCO3)cc2)CC1 (stereo not drawn) 60%, CCOC(=O)c1ccc2c(c1)nc(SCC(=O)NC(C)C)n2CC 62.3%, CCOC(=O)C1Cn2c(nc3c(c2=O)C(C)(CC)Cc2ccccc2-3)S1 (stereo not drawn) 94.8%, O=C(Nc1ccccc1F)c1cc(S(=O)(=O)N2CCCCC2)cs1 75.6%, CCCCn1c(SCC(=O)NCC2CCCO2)nc2ccc(N3CCOCC3)cc2c1=O (stereo not drawn) 74.1%, Cn1c(CNc2nc(-c3ccccc3)cs2)nnc1SCC(=O)c1ccccc1 65.7%, O=C(CSc1nc2ccccc2o1)N1c2ccccc2Sc2ccc(Cl)cc21 60.9%, Cc1nc2nc(CSc3nc4ccccc4s3)cc(=O)n2[nH]1 60.1%, Cn1c(CC(=O)Nc2ccccc2)nnc1SCC(=O)c1ccccc1 76.5%, COc1ccc(C2Nc3ccccc3C(=O)N2Cc2ccccc2)cc1Cn1nnc2ccccc21 (stereo not drawn) 93.5%, O=C(CCCn1c(SCC(=O)c2ccccc2)nc2ccccc2c1=O)NCC1CCCO1 (stereo not drawn) 91.9%, Cc1c(C(=O)OC(C)C)sc(NC(=O)c2cccnc2)c1C#N 95.4%, COc1ccc(C2C(C#N)=C(/N=C/N3CCOCC3)OC3=C2C(=O)CC(C)(C)C3)cc1OC (stereo not drawn) 69%, Cc1ccc(S(=O)(=O)N2CCC(C(=O)OCC(=O)N3CC(=O)Nc4ccccc43)CC2)cc1 54.7%, O=C(Nc1cc2c3c(c1)C1CCCC1CN3CC1CCCC21)c1ccc([N+](=O)[O-])cc1 (stereo not drawn) 96.3%, O=C(CSC1=Nc2ccccc2C2=NC(CC(=O)NCc3ccco3)C(=O)N12)NCc1ccco1 (stereo not drawn) 65.1%
